Screening data deposited in PubChem BioAssay by National Center for Advancing Translational Sciences (NCATS).
SMN2 splice up: enhancers of SMN2 splice variant expression; Potency, µM (doses to about 46.1 µM), for inactives: top-dose activity change, positive = activation, hits mostly activators; HEK293 SMN2-luciferase splicing reporter, luminescence, 30-36 h; 210,000 compounds, 2.8% hits; note: % of control where 0% means no effect; nearly all actives have a fitted effect of over 55% in size
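HEK293 cells carry an SMN2 […]–luciferase reporter in which exon 7 inclusion puts luciferase in frame. Cells were plated 10-12 h before compound addition, then incubated 30-36 h at 37C. ONE-Glo luminescence was read; sodium butyrate at 4.5 mM final served as control.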
ELG1 genotox: inducers of genotoxicity in HEK293T ELG1-luciferase cells | HEK293T ELG1-luciferase reporter, luminescence, 16 h | Potency, µM (titrated, usually from 46 µM), without a hit: top-dose activity change, positive = activation, usual class: activators | 330,000 compounds, 1.3% hits | AID 504466; note: % of control where 0% means no effect; nearly all actives have a fitted effect of over 60% in size
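Screening used a luciferase reporter fused to human ELG1 in HEK293T cells. Luminescence was read on a CCD plate imager after 16 hr exposure and 30 min ONE-Glo incubation.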
Rab9 prom act: activates the Rab9 promoter | Huh7 Rab9 promoter-luciferase reporter, luminescence, 24 h | Potency, µM (top dose mostly 9.22 µM), for inactives: top-dose activation, negative = inhibition, actives largely listed as activators | 320,000 compounds, 2.8% hits; note: % of control where 0% means no effect; nearly all actives have a fitted effect of over 60% in size
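Luminescence from Amplite-detected luciferase (10 minutes, ambient) reports Rab9 promoter activation. Before that, stable Rab9-luciferase Huh7 cells (1500/well, reduced-serum OP-MEM I plus 10% FBS) were exposed to compound for 24 hours at 37C.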
NPC1 promoter act: activates the NPC1 promoter. Huh7 NPC1 promoter luciferase reporter, 24 h. Potency, µM (top dose mostly 9.22 µM), without a hit: at the highest dose activation, actives largely listed as activators. 320,000 compounds, 2.4% hits. AID 485313; note: % of control where 0% means no effect; nearly all actives have a fitted effect of over 60% in size
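Cells: Huh7 expressing luciferase under the NPC1 promoter, 1500/well. Seeded 2 h, compound added, incubated 24 h at 37 °C. Luciferase reagent, 10 min ambient, then luminescence.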
KinaseGlo FLuc: counter-screen: inhibitors of Kinase-Glo firefly luciferase; Q27757; Kinase-Glo luciferase, ATP luminescence, 8 min; Potency, µM (series often up to 38.3 µM), without a hit: at the top dose activity change, negative = inhibition, hits mostly inhibitors; 200,000 compounds, 0.28% hits; note: % is set by controls: 0 for no effect and ±100 for the full control effect; nearly all actives have a fitted effect of over 60% in size
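Luminescence was the read-out, taken after 8-minute incubation at ambient temperature. Luciferase turned over luciferin with 10 uM ATP in imidazole pH 7.2 buffer containing KCl, MgCl2, Tween 20 and BSA.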
FLuc counter: counter-screen for miR-21 project: firefly luciferase inhibitors or activators; P08659; purified FLuc, Km substrates, luminescence inhibition; Potency, µM (doses to about 57.5 µM), for the others: top-dose activity change, negative = inhibition, most hits filed as inhibitors; 360,000 compounds, 6.9% hits; AID 588342;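 note: plate controls were vehicle for no effect and reference inhibitor for full effect; nearly all actives have a fitted effect of over 55% in size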
Target sequence (P08659 whole entry, looked up): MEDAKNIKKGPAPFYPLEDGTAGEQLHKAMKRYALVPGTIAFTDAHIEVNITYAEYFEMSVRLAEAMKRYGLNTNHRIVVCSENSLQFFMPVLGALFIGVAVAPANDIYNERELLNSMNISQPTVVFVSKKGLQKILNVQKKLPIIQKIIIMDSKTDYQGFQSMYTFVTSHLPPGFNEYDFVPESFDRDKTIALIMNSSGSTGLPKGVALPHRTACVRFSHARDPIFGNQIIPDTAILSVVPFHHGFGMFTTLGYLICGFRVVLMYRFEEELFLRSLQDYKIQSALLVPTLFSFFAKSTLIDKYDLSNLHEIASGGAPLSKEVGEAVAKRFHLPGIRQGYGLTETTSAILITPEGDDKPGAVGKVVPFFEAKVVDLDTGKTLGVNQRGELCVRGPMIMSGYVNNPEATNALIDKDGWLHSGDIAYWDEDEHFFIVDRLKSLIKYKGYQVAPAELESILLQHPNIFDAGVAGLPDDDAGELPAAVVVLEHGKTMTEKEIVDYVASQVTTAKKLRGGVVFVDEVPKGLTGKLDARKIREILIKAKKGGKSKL
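Biochemical qHTS of compounds, final roughly 60 µM downward over six points, against 10 nM purified firefly luciferase using Km concentrations of substrates (10 uM D-luciferin, 10 uM ATP) in Tris acetate pH 7.5 buffer; luminescence output.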
* hit, by the source's call; ? = inconclusive; · = no result given; [ ] = remark or other dose. Shown are actives, neighbours in structure and some others; about 7.4% of the full set was active somewhere. Calls come from the whole dose curve; as a rule, active = well fitted curve in the direction sought with a large enough effect; inconclusive = small, poorly fitted or top-dose-only effect, or another doubt; inactive = no such curve, though single readings can be large; an effect the other way counts as inactive or inconclusive. Potency is the fitted concentration of half-maximal effect.

SMILES	SMN2 splice up	ELG1 genotox	Rab9 prom act	NPC1 promoter act	KinaseGlo FLuc	FLuc counter
Cc1cc(=O)[nH]c(N=N/C(=N/Nc2ccc(O)cc2)c2ccccc2)n1	-54.8%	?	0.0%	4.2%	7.94µM*	10.7µM*
Cc1ccc(Nc2nc3ccccc3s2)cc1	2.82µM*	7.31µM*	0.708µM*	1µM*	-6.8%	0.849µM*
Nc1c(C(=O)Nc2ccc3c(c2)OCCO3)nnn1Cc1cccc(F)c1	·	?	3.16µM*	3.55µM*	·	?
COc1ccc(C(=O)CC(=O)C(=O)Nc2cc(OC)ccc2OC)cc1	·	-0.1%	-5.2%	-5.5%	·	-3.2%
CC(=O)N1CCN(C(=O)c2ccc(Cl)c(NC(=O)c3cccs3)c2)CC1	·	-0.7%	-0.8%	0.5%	·	-6.9%
CCOc1ccc(NC(=O)c2ccccc2O)cc1	3.16µM*	?	1.58µM*	1.41µM*	-14.9%	0.536µM*
Nc1ccc2nc(-c3ccc(O)cc3)sc2c1	1.41µM*	·	·	·	·	0.301µM*
CCOC(=O)N1CCc2c(sc(NCc3cccs3)c2C(=O)Nc2cc(Cl)ccc2OC)C1	·	·	·	·	·	-6.3%
Cc1cccc(OCCn2nnc3sc4c(c3c2=O)CCCC4)c1	10.2%	·	·	·	·	?
Cc1nc2ccc(NC(=O)Cc3ccsc3)cc2s1	?	11.6µM*	?	2.82µM*	0.6%	12µM*
NN(CC(=O)O)CC(=O)O	-13.5%[9.22 µM]	·	·	·	-3.4%[7.66 µM]	·
Cc1ccc(Cn2ccc(NC(=O)c3cc(-c4ccc(F)cc4)on3)n2)cc1	-25.6%	8.1%	-4.7%	1.5%	-0.7%	-2.3%
N#CCCN/N=C(/Cc1nc2ccccc2[nH]1)c1cccc(Cl)c1	0.562µM*	0.2%	19.0%	10.8%	-3.0%	?
CC(=O)NN1C(=O)/C(=C\c2ccc(O)cc2)SC1=S	·	4.4%	-10.7%	5.4%	-3.0%	16.9µM*
COc1ccccc1-c1ccc(SCC(=O)N2CCOCC2)nn1	1.4%	4.4%	2.5%	-5.6%	-2.0%	1.8%
CCOC(=O)CNC(=O)CSc1cc(C)nc2ccc(OC)cc12	·	?	3.16µM*	3.98µM*	-18.6%	6.75µM*
Cn1cc(C(=O)NCCc2ccccc2)c(=O)c2cc(S(=O)(=O)N3CCCCC3)ccc21	-5.2%	·	·	·	·	-1.5%
Cc1ccc(NC(=O)c2cc3ccccc3o2)nc1	·	0.731µM*	3.16µM*	3.98µM*	·	1.9µM*
CCC(=O)n1nc(-c2ccc(OC)cc2)nc1SC	?	?	?	26.6%	-4.6%	19µM*
O=C(Cc1ccc(F)cc1)Nc1cccc(-c2cn3c(n2)SCC3)c1	-45.7%	0.4%	0.0%	-0.4%	9.6%	?
CCOc1ccc(CNCc2c(C(=O)O)c(C)n(Cc3ccc(F)cc3Cl)c2C)cc1	8.2%	·	·	·	·	-13.3%
FC(F)Oc1ccc(NC(=S)NC2CCCCCCC2)cc1	·	-12.3%	28.0%	22.6%	·	19µM*
O=C(O)c1ccc(/C=C/c2nc3ccccc3c(=O)[nH]2)cc1	·	-2.7%	-5.3%	12.4%	·	15.1µM*
O=C(c1cc(-c2ccccn2)nc2ccccc12)N1CCN(c2ncccn2)CC1	15.0%	-6.8%	11.4%	-5.3%	-0.9%	?
O=c1[nH]c2ccc(NCc3ccc(-c4cccc(Cl)c4)o3)cc2[nH]1	·	·	·	·	·	-8.6%
SMILES	SMN2 splice up	ELG1 genotox	Rab9 prom act	NPC1 promoter act	KinaseGlo FLuc	FLuc counter
CCn1cc(S(=O)(=O)c2cccc(Cl)c2)c(=O)c2cc(F)c(N3CCN(C)CC3)cc21	·	·	·	·	·	-0.4%
O=C(CSC(=S)N1CCSCC1)c1ccc(Cl)cc1	15.8µM*	?	1.58µM*	3.16µM*	0.6%	3.01µM*
Cc1ccc([N+](=O)[O-])cc1S(=O)(=O)Nc1ccc(-c2ccc(N3CCOCC3)nn2)cc1	·	2.8%	1.7%	2.7%	·	?
Cc1nc2cnc(N3CCNCC3)nc2n(-c2ccccc2)c1=O	-4.0%	·	·	·	-4.5%	·
COc1ccc(N/C=C\C(=O)c2ccc3c(c2)OCO3)cc1	?	?	3.55µM*	1.78µM*	?	0.269µM*
CCc1nc(-c2cc(S(=O)(=O)N3CCN(c4ccccc4)CC3)ccc2OC)no1	·	·	·	·	·	0.5%
Clc1cccc(-c2cc3nc4c(c(NCc5ccco5)n3n2)CCCC4)c1	?	15.9%	2µM*	3.55µM*	7.3%	5.36µM*
CC(C)(C)c1cc2c(O)c(c1)Cc1cc(C(C)(C)C)cc(c1O)Cc1cc(C(C)(C)C)cc(c1O)Cc1cc(C(C)(C)C)cc(c1O)Cc1cc(C(C)(C)C)cc(c1O)Cc1cc(C(C)(C)C)cc(c1O)Cc1cc(C(C)(C)C)cc(c1O)Cc1cc(C(C)(C)C)cc(c1O)C2	-6.6%[9.22 µM]	·	·	·	-11.6%[7.66 µM]	·
COc1ccc(CCNc2cc(C)nc3c(-c4ccccc4OC)cnn23)cc1OC	·	-7.2%	4.3%	-5.1%	·	3.6%
COc1ccc(-c2ccc(-c3noc(-c4ccccc4C)n3)c(OC)n2)cc1	-6.2%	-1.3%	0.6%	0.0%	20.8%	?
CSc1nc2c(cc1C#N)CCC2	·	0.2%	-1.7%	1.0%	·	-1.3%
Cc1c(C(=O)Nc2ccc3c(c2)OCCO3)oc2ccc(Br)cc12	·	?	?	19.0%	·	5.36µM*
COC(=O)c1ccc(C(=O)OC)c(NC(=O)c2ccc(-c3ccccc3)s2)c1	?	·	·	·	·	0.0%
COC(=O)c1c(-c2cccnc2)csc1NC(=O)c1cc(C)on1	11.2µM*	?	1.78µM*	2µM*	-5.5%	6.01µM*
CCOC(=O)COn1c(=O)c(-c2cc3ccccc3o2)[n+]([O-])c2ccccc21	14.1µM*	?	2.24µM*	?	-4.8%	2.39µM*
